Assay results taken from PubChem BioAssay (NCATS).
Results filed as inconclusive are left out. Active and inactive are the calls of the source. Unless noted, calls follow the shape of the dose curve; as a rule, active = well fitted curve in the direction sought with a large enough effect; inconclusive = small, poorly fitted or top-dose-only effect, or another doubt; inactive = no such curve, though single readings can be large; an effect the other way counts as inactive or inconclusive.

What was measured:
[1] = molecular target: DNA repair nuclease/redox regulator APEX1 (Homo sapiens) (UniProt P27695); test: qHTS Validation Assay for Inhibitors of the Human Apurinic/apyrimidinic Endonuclease 1 (APE1) (AID 1705;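 also: TAMRA fluorescence gain over two minutes as APE1 cuts a quenched THF abasic duplex; % is scaled to controls: 0 for no effect and ±100 for the full control effect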); settings: purified APE1 endonuclease activity, fluorescence, titration; series mostly up to 57.1 µM
DNA repair nuclease/redox regulator APEX1 (Homo sapiens), sequence (P27695 whole entry, looked up): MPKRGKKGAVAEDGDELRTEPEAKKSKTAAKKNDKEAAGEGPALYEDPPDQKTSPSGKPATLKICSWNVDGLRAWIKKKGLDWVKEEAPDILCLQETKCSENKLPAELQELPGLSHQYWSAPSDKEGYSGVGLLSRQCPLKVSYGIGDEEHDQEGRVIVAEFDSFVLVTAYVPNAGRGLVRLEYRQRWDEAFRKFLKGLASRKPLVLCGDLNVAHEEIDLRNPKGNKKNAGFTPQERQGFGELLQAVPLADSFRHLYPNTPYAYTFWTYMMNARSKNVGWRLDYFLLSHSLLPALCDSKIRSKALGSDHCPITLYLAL
Outline: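 Substrate: 50 nM final fluorophore/quencher THF-abasic duplex. Enzyme preincubated with compounds 15 min, RT. Progress derived from fluorescence difference, third minus first kinetic read.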

[2] = Counterscreen for APE1 Inhibitors: Fluorescent Dye Displacement Validation Assay (AID 1707); settings: fluorescent dye displacement from DNA; series mostly up to 57.1 µM;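 also: plate controls were ThO with dsDNA and no compound for no effect and ThO without dsDNA for full effect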
Outline: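 Signal: ThO fluorescence (ex 480 nm/em 540 nm) on binding 50 nM dsDNA; displacement by test compound reduces it. Conditions: 250 nM dye, 50 mM Tris-HCl pH7.5, 2 mM MgCl2, 50mM NaCl, 0.01% Tween-20.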

[3] = molecular target: Endonuclease 4 (Escherichia coli (strain K12)) (UniProt P0A6C1); test: Counterscreen for APE1 Inhibitors: qHTS Validation Assay for Inhibitors of Endonuclease IV (AID 1708); also: % is scaled to controls: 0 for no effect and ±100 for the full control effect; settings: E. coli endonuclease IV, DNA cleavage fluorescence; series mostly up to 57.1 µM
Outline: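 Measured as reaction progress, the fluorescence gain between first and third kinetic reads after adding 50 nM TAMRA/BHQ-2 THF duplex to 2 nM enzyme preincubated 15 min with compound; 2 mM MgCl2, pH 7.5.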

[4] = molecular target: Ferritin light chain (Equus caballus) (UniProt P02791); test: qHTS Validation Assay for Identification of Novel General Anesthetics (AID 2323); settings: horse apoferritin, anesthetic-site fluorescent probe displacement; series mostly up to 76.9 µM; also: % is scaled to controls: 0 for no effect and ±100 for the full control effect
Ferritin light chain (Equus caballus), sequence (P02791 2-175 limits assumed): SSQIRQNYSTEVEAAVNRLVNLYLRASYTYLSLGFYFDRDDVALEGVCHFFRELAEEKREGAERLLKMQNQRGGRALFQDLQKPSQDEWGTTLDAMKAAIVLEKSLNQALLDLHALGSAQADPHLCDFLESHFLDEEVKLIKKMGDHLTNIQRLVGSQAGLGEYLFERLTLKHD
Outline: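 Normalized fluorescence response, scaled between free 1-AMA and 1-AMA/apoferritin complex, fitted to a four-parameter Hill equation for concentration-effect values. Binding mix: 10 uM horse-spleen apoferritin, 50% saturated 1-AMA in PBS; read 380/535 nm after 10 min.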

[5] = Validation screen for inhibitors of Lassa infection (AID 463096; calls by dose curve; also: % is scaled to controls: 0 for no effect and ±100 for the full control effect); settings: Lassa virus infection, cell-based; series mostly up to 46.1 µM
[6] = Validation screen for small molecules that induce DNA re-replication in MCF 10A normal breast cells (AID 463097); settings: MCF 10A cells, DNA re-replication phenotype imaging; series mostly up to 46.1 µM; also: 0% is about no effect; nearly all actives have a fitted effect of over 60% in size
Outline: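 Following 48 hr compound incubation (37 C, 5% CO2), MCF 10A cells receive Hoechst for 40 min at 37 C. Nuclei are then scanned (excitation 405 nm, emission 500-530 nm) for total fluorescence intensity.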

[7] = molecular target: Thyrotropin receptor (Homo sapiens) (UniProt P16473); test: qHTS Assay for Antagonists of the Thyroid Stimulating Hormone Receptor (AID 488980); settings: TSHR-expressing cells, cAMP antagonist read-out; series mostly up to 57.5 µM; also: 0% is about no effect
Thyrotropin receptor (Homo sapiens), sequence (P16473 whole entry, looked up): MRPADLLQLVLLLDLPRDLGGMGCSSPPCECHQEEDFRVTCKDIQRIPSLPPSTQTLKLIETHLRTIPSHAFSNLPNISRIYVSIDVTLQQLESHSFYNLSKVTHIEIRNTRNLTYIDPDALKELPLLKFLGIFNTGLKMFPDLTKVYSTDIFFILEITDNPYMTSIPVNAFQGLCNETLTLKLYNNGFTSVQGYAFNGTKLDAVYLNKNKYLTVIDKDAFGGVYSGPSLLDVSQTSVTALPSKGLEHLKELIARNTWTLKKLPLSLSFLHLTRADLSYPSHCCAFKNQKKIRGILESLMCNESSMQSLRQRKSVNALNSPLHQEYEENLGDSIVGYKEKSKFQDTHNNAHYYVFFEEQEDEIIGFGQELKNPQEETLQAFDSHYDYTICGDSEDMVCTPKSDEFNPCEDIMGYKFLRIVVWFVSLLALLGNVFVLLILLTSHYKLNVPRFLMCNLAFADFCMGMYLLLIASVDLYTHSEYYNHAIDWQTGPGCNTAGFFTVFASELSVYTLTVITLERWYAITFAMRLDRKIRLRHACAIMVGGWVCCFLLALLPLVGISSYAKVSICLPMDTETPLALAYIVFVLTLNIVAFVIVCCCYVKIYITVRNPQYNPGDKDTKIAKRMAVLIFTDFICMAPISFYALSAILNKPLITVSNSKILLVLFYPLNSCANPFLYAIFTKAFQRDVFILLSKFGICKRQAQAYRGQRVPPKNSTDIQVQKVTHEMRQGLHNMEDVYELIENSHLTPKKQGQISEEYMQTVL
Outline: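 Inhibition of TSH-stimulated cAMP accumulation was quantified by homogeneous time-resolved FRET in TSHR-transfected HEK293 cells. Agonist: TSH, 4 nM final (EC80).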

[8] = molecular target: Thyrotropin-releasing hormone receptor (Homo sapiens) (UniProt P34981); test: qHTS for Small Molecule Agonists and Allosteric Enhancers of Human TRH Receptor: Validation Screen for Agonists (AID 493127;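 active = calcium activation more than 3 SD above the typical response in the agonist read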;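 also: intracellular calcium rise by fluo-8 fluorescence before TRH EC20 addition; 0% is about no effect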); settings: TRH receptor agonist cell assay; at 2 µM; hits give high values
Thyrotropin-releasing hormone receptor (Homo sapiens), sequence (P34981 whole entry, looked up): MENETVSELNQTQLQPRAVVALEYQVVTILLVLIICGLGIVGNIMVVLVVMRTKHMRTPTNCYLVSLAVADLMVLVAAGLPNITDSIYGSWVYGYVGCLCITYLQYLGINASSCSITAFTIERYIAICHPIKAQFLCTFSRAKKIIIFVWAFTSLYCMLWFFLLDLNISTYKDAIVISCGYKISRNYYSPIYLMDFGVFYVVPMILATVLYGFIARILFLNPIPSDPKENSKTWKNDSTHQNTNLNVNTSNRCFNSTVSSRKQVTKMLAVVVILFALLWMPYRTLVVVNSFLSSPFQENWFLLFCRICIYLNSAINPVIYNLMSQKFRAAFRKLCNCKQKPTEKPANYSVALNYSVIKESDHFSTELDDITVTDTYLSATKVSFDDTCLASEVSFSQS
Outline: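 Read-out: intracellular calcium release measured kinetically by FDSS (fluo-8, ex 480/em 530 nm), 1 reading/s after a 10-cycle baseline. TRHR cells, 2000/well, cultured 18 h at 33.5C, dye-loaded at room temp. Compound-evoked positive calcium signal flags agonists.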

[9] = Validation screen for small molecules that induce DNA re-replication in SW480 colon adenocarcinoma cells (AID 504364); settings: DNA re-replication phenotype (high-content imaging); series mostly up to 46.1 µM; also: 0% is about no effect
Outline: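 Read-out: total Hoechst intensity of nuclei by fluorescence scanning imager; hits raise the fraction of nuclei with elevated DNA content. Cells received compound for 48 hr at 37 C before a 40 min stain.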

[10] = molecular target: Glutathione peroxidase 1 (Homo sapiens) (UniProt P07203); test: Primary qHTS Assay for Inhibitors of Recombinant Selenoprotein Glutathione Peroxidase 1 (GPX1) (AID 1845191); settings: recombinant GPX1, GR-coupled NADPH fluorescence, 15 min; series mostly up to 48.8 µM; also: % is scaled to controls: 0 for no effect and ±100 for the full control effect; nearly all actives have a fitted effect of over 65% in size
Glutathione peroxidase 1 (Homo sapiens), sequence (P07203 whole entry, looked up): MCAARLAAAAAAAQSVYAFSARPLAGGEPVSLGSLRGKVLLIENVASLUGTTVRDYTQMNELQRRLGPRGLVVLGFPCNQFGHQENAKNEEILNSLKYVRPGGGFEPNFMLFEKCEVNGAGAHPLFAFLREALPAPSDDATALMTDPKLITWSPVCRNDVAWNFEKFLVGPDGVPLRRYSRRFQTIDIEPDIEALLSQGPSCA
Outline: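 GPX1 10 nM, GR 100 nM, GSH 1 mM, NADPH 0.5 mM, CHP 0.5 mM (final). 30-min cpd preincubation, RT. Ex340/Em450 read t=0, t=15 min.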

[11] = molecular target: Phospholipid hydroperoxide glutathione peroxidase GPX4 (Homo sapiens) (UniProt P36969); test: Primary qHTS Assay for Inhibitors of Recombinant Selenoprotein Glutathione Peroxidase 4 (GPX4) (AID 1845192); settings: recombinant GPX4, GR-coupled NADPH fluorescence, 15 min; series mostly up to 50 µM; also: % is scaled to controls: 0 for no effect and ±100 for the full control effect; nearly all actives have a fitted effect of over 65% in size
Phospholipid hydroperoxide glutathione peroxidase GPX4 (Homo sapiens), sequence (P36969 whole entry, looked up): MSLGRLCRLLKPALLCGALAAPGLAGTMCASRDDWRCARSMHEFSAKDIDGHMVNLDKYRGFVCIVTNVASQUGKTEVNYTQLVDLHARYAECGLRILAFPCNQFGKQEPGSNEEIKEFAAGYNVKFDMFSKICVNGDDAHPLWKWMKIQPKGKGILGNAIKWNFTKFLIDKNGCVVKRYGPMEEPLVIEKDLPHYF
Outline: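 qHTS, GR-coupled: GPX4 200 nM + cpd 30 min RT → GSH 1 mM, NADPH 0.5 mM, GR 100 nM → CHP 0.5 mM start; fluor 340/450 at t0 and t15 min; no-enzyme wells as control.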

NCC#Cc1ccccc1
inactive: Potency [1] | outcome [2] | Potency [3] | Potency [4] | Potency [5] | Potency [6] | outcome [7] | activation [8] 1.69%

CCCN1CCCC(c2cccc(O)c2)C1 (configuration not stated)
inactive: Potency [1] | outcome [2] | Potency [3] | Potency [4] | Potency [5] | Potency [6] | outcome [7] | activation [8] -4.62% | outcome [9]

CCN(CC)C(=O)N[C@@H]1C[C@@H]2c3cccc4[nH]cc(c34)C[C@H]2N(C)C1
inactive: Potency [1] | outcome [2] | Potency [4] | Potency [5] | Potency [6] | outcome [7] | activation [8] -2.62% | outcome [9]

C[C@H]1C2Cc3ccc(O)cc3[C@]1(C)CCN2CC1CC1
inactive: Potency [1] | outcome [2] | Potency [3] | Potency [4] | Potency [5] | Potency [6] | outcome [7] | activation [8] 1.81% | outcome [9]

C/C1=C/C[C@@H](/C(C)=C/c2csc(C)n2)OC(=O)C[C@H](O)C(C)(C)C(=O)[C@H](C)[C@@H](O)[C@@H](C)CCC1
inactive: Potency [10] | Potency [11]

C[C@H]1OC[C@@H](C[N+](C)(C)C)O1
inactive: Potency [1] | outcome [2] | Potency [3] | Potency [4] | Potency [5] | Potency [6] | outcome [7] | activation [8] 24.3% | outcome [9]

CN1CCC23CCCC[C@H]2C1Cc1ccc(O)cc13 (some centres not stated)
inactive: Potency [1] | outcome [2] | Potency [4] | Potency [5] | Potency [6] | outcome [7] | activation [8] 0.625% | outcome [9]

C[N+]1(C)C2CC(OC(=O)C(CO)c3ccccc3)CC1C1OC12 (configuration not stated)
inactive: Potency [1] | outcome [2] | Potency [3] | Potency [4] | Potency [5] | Potency [6] | outcome [7] | outcome [9]

CCCN1CCC[C@@H]2Cc3n[nH]cc3C[C@H]21
inactive: Potency [1] | outcome [2] | Potency [3] | Potency [4] | Potency [5] | Potency [6] | outcome [7] | activation [8] 1.12% | outcome [9]

Oc1ccc2c3c1O[C@H]1[C@@H](O)CC[C@@]4(O)C(C2)N(CC2CCC2)CCC314 (some centres not stated)
inactive: Potency [1] | outcome [2] | Potency [3] | Potency [4] | Potency [5] | Potency [6] | outcome [7] | activation [8] 1.31% | outcome [9]

CCN1C[C@]2(C)CC[C@H](O)[C@@]34[C@@H]5C[C@@H]6[C@@H](OC)C[C@@](O)(C5[C@H]6O)[C@@H](C[C@@H]23)[C@@H]14
inactive: Potency [1] | outcome [2] | Potency [3] | Potency [4] | Potency [5] | Potency [6] | outcome [7] | activation [8] 0.875% | outcome [9]

CC[C@@H](CO)NC(=O)[C@H]1C=C2c3cccc4c3c(cn4C)C[C@H]2N(C)C1
inactive: Potency [3] | Potency [4] | Potency [6] | activation [8] -2.81% | outcome [9]

N#CC(=Cc1ccc(O)c(O)c1)C(N)=S
inactive: outcome [2] | Potency [3] | Potency [5] | Potency [6] | outcome [7] | activation [8] 3.19% | outcome [9]

COc1cc(C[C@@H](C)N)c(OC)cc1I
inactive: Potency [1] | outcome [2] | Potency [3] | Potency [4] | Potency [5] | Potency [6] | outcome [7] | activation [8] 0.562% | outcome [9]

CCCN(CCC)C(=O)Cc1c(-c2ccc(Cl)cc2)nc2c(Cl)cc(Cl)cn12
inactive: Potency [1] | outcome [2] | Potency [3] | Potency [5] | outcome [7] | activation [8] -11.1% | outcome [9]

C#CCN(C)C(C)Cc1ccccc1 (configuration not stated)
inactive: Potency [1] | outcome [2] | Potency [3] | Potency [5] | Potency [6] | outcome [7] | activation [8] -5.25% | outcome [9]

COc1ccc2c(c1O)-c1cccc3c1C(C2)N(C)CC3 (configuration not stated)
inactive: Potency [1] | outcome [2] | Potency [3] | Potency [4] | Potency [5] | Potency [6] | outcome [7] | activation [8] 1.19% | outcome [9]

CC12CCC3C(CCC4=C(O)C(=O)CCC43C)C1CCC2=O (configuration not stated)
inactive: Potency [1] | outcome [2] | Potency [3] | Potency [4] | Potency [5] | Potency [6] | outcome [9]

CCNC(=O)[C@H]1O[C@@H](n2cnc3c(N)ncnc32)[C@H](O)[C@H]1O
inactive: Potency [1] | outcome [2] | Potency [3] | Potency [4] | Potency [5] | Potency [6] | outcome [7] | activation [8] 0% | outcome [9]

CCC(CO)NC(=O)[C@@H]1C=C2c3cccc4[nH]cc(c34)C[C@H]2N(C)C1 (some centres not stated)
inactive: outcome [2] | Potency [4] | Potency [5] | Potency [6] | outcome [7] | activation [8] -2.81% | outcome [9]

C[C@]12CC[C@H]3[C@@H](CCC4C[C@H](O)CC[C@@]43C)[C@@H]1CC[C@@H]2O (some centres not stated)
inactive: Potency [1] | outcome [2] | Potency [3] | Potency [5] | Potency [6] | outcome [7] | activation [8] 1.31% | outcome [9]

COc1cc(C=C(C#N)C#N)cc(O)c1O
inactive: Potency [1] | outcome [2] | Potency [3] | Potency [4] | Potency [5] | outcome [7] | activation [8] 2.88% | outcome [9]

NC(Cn1ccc(=O)[nH]c1=O)C(=O)O (configuration not stated)
inactive: Potency [1] | outcome [2] | Potency [3] | Potency [4] | Potency [5] | Potency [6] | outcome [7] | activation [8] 0.375% | outcome [9]

CN1C[C@@H](CS(=O)(=O)N(C)C)C[C@@H]2c3cccc4c3c(cn4C)C[C@H]21
inactive: Potency [1] | outcome [2] | Potency [3] | Potency [4] | Potency [5] | Potency [6] | outcome [7] | activation [8] 1.44% | outcome [9]

CCCN1CCC[C@@H](c2cccc(C#N)c2)C1
inactive: Potency [1] | outcome [2] | Potency [3] | Potency [4] | Potency [5] | Potency [6] | outcome [7] | activation [8] 1.31% | outcome [9]

COC(=O)C(N)CCCN=C(N)N[N+](=O)[O-] (configuration not stated)
inactive: Potency [1] | outcome [2] | Potency [4] | Potency [5] | Potency [6] | outcome [7] | activation [8] 1.06% | outcome [9]
